Assay outcomes deposited in PubChem BioAssay by National Center for Advancing Translational Sciences (NCATS).
NPC1 prom act: activators of NPC1 promoter; Huh7 NPC1 promoter luciferase reporter, 24 h; Potency, µM (titrated, usually from 9.22 µM), for the others: top-dose activation, actives largely listed as activators; 2.4% of 320,000 active; AID 485313; also: % of control where 0% means no effect; nearly all actives have a fitted effect of over 60% in size
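Stable NPC1-promoter luciferase Huh7 line; cpd (DMSO) 24 h, 37 °C, 5% CO2; Amplite luciferase reagent 10 min RT; luminescence readout. qHTS format.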
Rab9 promoter act: activators of Rab9 promoter. AID 485297. Potency, µM (doses to about 9.22 µM), for the others: top-dose activation, negative = inhibition, hits mostly activators. 2.8% of 320,000 active. Huh7 Rab9 promoter-luciferase reporter, luminescence, 24 h; also: % of control where 0% means no effect; nearly all actives have a fitted effect of over 60% in size
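Cells were plated at 1500 per well in reduced-serum medium with 10% FBS and left 2 h. Compound in DMSO was then added for 24 h at 37 °C. Reporter signal was read by luminescence after 10 min with luciferase detection reagent.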
FLuc modulator: counter-screen for miR-21 project: firefly luciferase inhibitors or activators | purified FLuc, Km substrates, luminescence inhibition | 6.9% of 360,000 active | P08659 | AID 588342 | Potency, µM (doses to about 57.5 µM), without a hit: top-dose activity change, negative = inhibition, hits mostly inhibitors;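 also: plate controls were vehicle for no effect and reference inhibitor for full effect; nearly all actives have a fitted effect of over 55% in size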
Target sequence (P08659 whole entry, looked up): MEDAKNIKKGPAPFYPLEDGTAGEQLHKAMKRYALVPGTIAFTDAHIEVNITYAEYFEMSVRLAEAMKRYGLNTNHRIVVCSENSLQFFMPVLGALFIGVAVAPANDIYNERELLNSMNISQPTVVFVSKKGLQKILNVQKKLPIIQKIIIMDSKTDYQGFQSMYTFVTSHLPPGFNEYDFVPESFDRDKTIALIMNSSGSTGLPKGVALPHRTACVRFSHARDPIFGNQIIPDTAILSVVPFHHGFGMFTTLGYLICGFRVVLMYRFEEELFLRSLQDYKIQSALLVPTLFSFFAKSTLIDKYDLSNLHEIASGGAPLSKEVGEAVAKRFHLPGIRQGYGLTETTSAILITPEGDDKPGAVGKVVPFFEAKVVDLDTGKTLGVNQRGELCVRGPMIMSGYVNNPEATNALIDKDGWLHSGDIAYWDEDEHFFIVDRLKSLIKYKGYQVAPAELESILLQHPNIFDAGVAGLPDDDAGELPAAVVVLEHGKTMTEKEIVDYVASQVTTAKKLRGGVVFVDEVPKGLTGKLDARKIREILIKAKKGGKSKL
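Biochemical qHTS of compounds, final roughly 60 µM downward over six points, against 10 nM purified firefly luciferase using Km concentrations of substrates (10 uM D-luciferin, 10 uM ATP) in Tris acetate pH 7.5 buffer; luminescence output.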
SMN2 splice up: increases expression of the SMN2 splice variant; 2.8% of 210,000 active; HEK293 SMN2-luciferase splicing reporter, luminescence, 30-36 h; Potency, µM (top dose mostly 46.1 µM), for the others: at the top dose activity change, positive = activation, most hits filed as activators; also: % of control where 0% means no effect; nearly all actives have a fitted effect of over 55% in size
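qHTS luciferase splicing reporter: luminescence rises when SMN2 exon 7 is included in transfected HEK293 cells. Compound exposure lasted 30-36 h at 37C, with 4.5 mM final sodium butyrate as control, followed by a ONE-Glo read.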
ELG1 DNA repair: blocks ELG1-dependent DNA repair in HEK293T cells | HEK293T ELG1-luciferase reporter, luminescence, 16 h; DNA damage induced by 5-fluorouridine | AID 504467 | Potency, µM (titrated, usually from 46.1 µM), inactives show at the highest dose activity change, negative = inhibition, most hits filed as inhibitors | 2.3% of 330,000 active; also: % is scaled to controls: 0 for no effect and ±100 for the full control effect; nearly all actives have a fitted effect of over 55% in size
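Quantitative HTS, concentration-response format. 2,000 cells/well co-treated with 5-fluorouridine and compound, 16 hr in 5% CO2 at 37 °C; ONE-Glo luminescence read after 30 min.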
ELG1 genotoxic: inducers of genotoxicity in HEK293T ELG1-luciferase cells; HEK293T ELG1-luciferase reporter, luminescence, 16 h; Potency, µM (highest dose often 46 µM), inactives show at the highest dose activity change, positive = activation, most hits filed as activators; 1.3% of 330,000 active; AID 504466; also: % of control where 0% means no effect; nearly all actives have a fitted effect of over 60% in size
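After overnight (16 hr) compound treatment at 37 °C, ELG1-luciferase HEK293T cells were lysed with ONE-Glo; luminescence quantified 30 min later at room temperature.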
Starred values were filed as active, the others as inactive; ? = inconclusive; / = no result shown; [ ] = remark or other dose. Only some compounds are listed: those with a hit (about 9.3% of all), similar ones and a draw of the others. Calls follow the shape of the dose curve; as a rule, active = well fitted curve in the direction sought with a large enough effect; inconclusive = small, poorly fitted or top-dose-only effect, or another doubt; inactive = no such curve, though single readings can be large; an effect the other way counts as inactive or inconclusive. Potency is read from the fitted curve at half-maximal effect.

SMILES	NPC1 prom act	Rab9 promoter act	FLuc modulator	SMN2 splice up	ELG1 DNA repair	ELG1 genotoxic
O=C(Nc1ccc(N2CCCCC2)cc1)c1cccnc1Cl	22%	?	?	-6%	?	21µM*
Cn1c(=O)c2[nH]c(-c3ccccc3O)nc2n(C)c1=O	25%	-5%	-17%	-2%	0%	-6%
CC1=C(C(=O)OC2CCCC2)C(c2ccc(Cl)cc2)CC(=O)N1 (configuration not stated)	/	/	5%	-9%	/	/
COc1ccc(-c2nnn(CC(=O)Nc3ccc4c(c3)OCCO4)n2)cc1OC	-4%	-4%	6%	/	0%	14%
CCCOc1ccccc1-c1nc2c([nH]1)c(=O)[nH]c(=O)n2C	-1%	-1%	7%	28µM*	13%	?
O=C(Cn1c(=O)n2nc(-c3cccc(F)c3)nc2c2ccccc21)N1CCN(c2ccc(F)cc2)CC1	/	/	-2%	/	/	/
CC(=O)Nc1ccc(NC(=O)CSc2nccn2Cc2ccccc2)cc1	2%	-2%	-13%	-10%	21µM*	-1%
Cc1ccc(/C=C2\SC(=S)N(CCC(=O)NCCCN3CCOCC3)C2=O)cc1	-2%	-2%	?	/	-15%	-8%
Cc1ccc(Nc2nc3nonc3[nH]c2=O)cc1C	18%	26%	12µM*	13%	?	7%
Cc1ccc(OCc2ccc(C(=O)N3CCCC3)o2)c([N+](=O)[O-])c1	20%	18%	?	/	?	15%
O=C(CSc1nnc(-c2ccncc2)o1)Nc1cc(F)ccc1F	2.8µM*	2.8µM*	-22%	/	?	?
COc1ccc(NC(=O)CSc2cn(CC(=O)N3CCOCC3)c3ccccc23)cc1OC	/	/	-2%	/	/	/
O=C(Nc1ccc(N2CCOCC2)c(Cl)c1)c1ccc([N+](=O)[O-])o1	27%	?	12µM*	?	-5%	?
Cc1ccc(Cl)cc1NC(=O)c1cc(-c2ccc3c(c2)OCCO3)on1	/	/	1.3µM*	/	/	/
O=C1Nc2ccccc2/C1=C/c1cccnc1	-11%	-1%	-7%	12%	-6%	4%
COC(=O)c1ccccc1NC(=O)CSc1n[nH]c(-c2ccco2)n1	-4%	2%	1%	/	-13%	0%
CCCCc1ccc(NC(=O)C2CCCO2)cc1 (configuration not stated)	1.6µM*	2.2µM*	13µM*	10µM*	?	?
COC(=O)c1sccc1NC(=O)Nc1ccc(OC)c(OC)c1	-1%	-1%	?	/	-45%	-3%
CC(C)c1nn2c(=O)cc(COC(=O)COc3ccccc3F)nc2s1	/	/	-1%	/	/	/
C[C@@H](N)C1CCC(C(=O)Nc2ccncc2)CC1 (some centres not stated)	11%[46.1 µM]	4%[46.1 µM]	/	15%	/	/
CCOc1ccc(NC(=O)c2cccnc2Cl)c([N+](=O)[O-])c1	1%	2%	0%	1%	7%	3%
CSc1ccccc1NC(=O)c1ccc(N2CCCC2=O)cc1	?	?	15µM*	/	?	?
O=C(O)COc1ccccc1/C=N/NC(=O)CNC(=O)c1ccc(F)cc1	8%	-2%	-2%	/	3%	0%
FC(F)(F)c1ccc(-n2cnc3ccccc32)nc1	15%	18%	?	/	14%	3%
Cc1cccc(CCNC(=O)c2cnc3c(C)cccn3c2=O)c1	/	/	4.3µM*	/	/	/
SMILES	NPC1 prom act	Rab9 promoter act	FLuc modulator	SMN2 splice up	ELG1 DNA repair	ELG1 genotoxic
COC(=O)c1ccc(/C=C2/SC(=S)N(CCC(=O)NCCCN3CCOCC3)C2=O)cc1	-3%	-4%	?	/	-12%	0%
O=C(Nc1cccc(-c2ccc(N3CCOCC3)nn2)c1)c1ccccc1Cl	?	3.5µM*	1.7µM*	/	?	11%
CSc1cccc(NC(=O)Nc2ccc(Cl)cc2)c1	16%	27%	?	-15%	?	2%
COCc1ccc(C(=O)NC2CCSc3ccccc32)cc1 (configuration not stated)	-2%	20%	-4%	/	?	8%
CC(C)[C@H](NC(=O)C1CCCC1)c1nc2ccccc2[nH]1	0%	9%	0%	13%	?	1%
O=C(Cc1ccc(F)cc1)N1CCC(c2nc3c(nnn3Cc3ccc(Cl)cc3)c(=O)[nH]2)CC1	/	/	-15%	5%	/	/
O=C(NCc1ccc2c(c1)OCO2)c1cc(-c2ccc(Cl)cc2Cl)on1	2%	0%	12µM*	-4%	10%	-4%
CCOc1ccc(C(=O)CCCC(=O)c2ccc(OCC)cc2)cc1	?	19%	6.7µM*	/	?	?
COCCn1c(C)cc(C(=O)COC(=O)c2cc3c(s2)CCC3)c1C	3.5µM*	4µM*	11µM*	-8%	?	?
Cc1cc2ccccn2c1C(=O)Nc1ccccc1	27%	?	11µM*	?	?	?
CC(C)(C)c1ccc(C(=O)Nc2ccc(C=C(C#N)C#N)cc2)cc1	?	0.5µM*	4.8µM*	?	?	?
O=c1cc(CN2CCc3ccccc3C2)nc2sccn12	3%	1%	6%	4%	-13%	2%
Cc1ccccc1NS(=O)(=O)c1ccc(C(=O)N2CCCC2)cc1	0%	6%	0%	/	8%	2%
Cc1ccccc1Cn1nnc(C(=O)Nc2ccc3c(c2)OCCO3)c1N	2.8µM*	1.8µM*	3µM*	/	?	18%
C/C(=N\NC(=O)c1c[nH]c2ccccc12)c1ccc2c(c1)OCO2	3%	28%	27µM*	17%	?	8%
CCOC(=O)/C(=N\Nc1ncnc2ccccc12)c1ccc(C)cc1	?	?	12µM*	/	?	?
Cc1cc(C(=O)NCc2cccs2)nn1C	1%	4%	-2%	/	8%	2%
O=C(CNS(=O)(=O)c1cccc(Cl)c1)Nc1ccc(-c2nc3ccccc3s2)cc1	?	1.6µM*	15µM*	4.5µM*	?	8.2µM*
CCOC(=O)C1CCN(C(=O)Cn2ncc3c4ccccc4n(Cc4ccccc4F)c3c2=O)CC1	/	/	3%	14%	/	/
Cc1cc(C)c(C#N)c(SCc2nc3ccccc3[nH]2)n1	17%	?	?	10µM*	?	23µM*
CCC(=O)Nc1ccc(NC(=O)c2cc3ccccc3o2)cc1	?	?	?	?	?	9%
COc1ccc(-c2csc(NC(=O)CC(NC(C)=O)c3ccccc3)n2)cc1OC (configuration not stated)	-4%	1%	?	/	-3%	0%
